Results from PubChem BioAssay (Tox21).
Records with an inconclusive call do not appear. Where a call stands in place of a potency, no number is given. Active and inactive are the calls of the source. Unless noted, the call rests on the fitted dose curve.

Columns and labels:
[1] = Nuclear factor erythroid 2-related factor 2/antioxidant responsive element (Nrf2/ARE) small molecule agonists: qHTS cell viability counter screen in human keratinocytes (AID 1919968; active means well fitted cell-killing curve with a large enough effect in the repeat runs; further: nearly all actives have a fitted effect of over 55% in size; further: potency means the concentration at half of the fitted maximal effect)
How it was run: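 In human HaCaT keratinocytes stably expressing an ARE-driven luciferase, compound exposure lasted 23 h at 37 C under 5% CO2. Viable cells are quantified with a protease-based fluorogenic reagent (CellTiter-Fluor) read 1 h after addition.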

[2] = Nuclear factor erythroid 2-related factor 2/antioxidant responsive element (Nrf2/ARE) small molecule agonists: luciferase reporter gene qHTS assay in human keratinocytes (AID 1919969); further: nearly all actives have a fitted effect of over 35% in size; further: potency means the concentration at half of the fitted maximal effect
[3] = target: Gonadotropin-releasing hormone receptor (Homo sapiens) (UniProt P30968); assay: Human gonadotropin-releasing hormone receptor (GnRHR) small molecule agonists, calcium flux assay in GnRHR-HEK293 cells (AID 1920063); further: nearly all actives have a fitted effect of over 35% in size; further: potency means the concentration at half of the fitted maximal effect
How it was run: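 Intracellular calcium rise is the read-out: engineered human GnRHR HEK293 cells, dye-loaded, are exposed to DMSO-dissolved compounds and fluorescence at Ex/Em 480/540 is tracked for 3 min.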

[4] = G protein-coupled receptor (GPCR) small molecule agonists, calcium flux assay: HEK293 wild type cell line counter screen (AID 1920065)
How it was run: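 Fluorescence intensity signals activation. After overnight (18 h) culture and a 1 h calcium dye load at 37 C, compounds are added by pin tool and the plate read at 480/540 nm for 3 min in 1 s steps.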

[5] = p53 small molecule agonists, cell-based qHTS assay with human liver microsomes: qHTS cell viability counter screen (AID 1963579); further: nearly all actives have a fitted effect of over 45% in size; further: potency means the concentration at half of the fitted maximal effect
How it was run: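 p53RE-bla cells (4,000/well) were pre-incubated 5 h at 37 C, then given compounds in DMSO plus human liver microsomes (0.5 mg/mL final) and NADPH (0.5 mg/mL final) for 16 h at 37 C. Viability was read by CellTiter-Glo luminescence.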

[6] = p53 small molecule agonists, cell-based qHTS assay with rat liver microsomes: qHTS cell viability counter screen (AID 1963580); further: nearly all actives have a fitted effect of over 45% in size
How it was run: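 Cytotoxicity counter screen: intracellular ATP measured by CellTiter-Glo luminescence in the same wells as the beta-lactamase reporter read, on HCT-116 p53RE-bla cells exposed 16 h at 37 C to compounds with rat liver microsomes and NADPH, each 0.5 mg/mL final.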

[7] = p53 small molecule agonists, cell-based qHTS assay: qHTS cell viability counter screen (AID 1963581); further: nearly all actives have a fitted effect of over 45% in size
How it was run: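 Luminescence from CellTiter-Glo, reflecting ATP content, serves as the cytotoxicity measure; it is taken after the 2 h reporter substrate step in HCT-116 p53RE-bla cells dosed for 16 h at 37 C.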

[8] = target: 5-hydroxytryptamine receptor 2A (Homo sapiens) (UniProt P28223); assay: 5-hydroxytryptamine receptor 2A (HTR2A) small molecule antagonists, cell-based qHTS assay (AID 1963586); further: nearly all actives have a fitted effect of over 45% in size; further: potency means the concentration at half of the fitted maximal effect
How it was run: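 CHO cells stably expressing human HTR2A were plated for 18 h at 37 C, then loaded with calcium dye for 1 h. Compounds were preincubated 5 min at room temperature before DOI (4 nM solution) was added. Kinetic fluorescence was read for 3 min.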

[9] = target: 5-hydroxytryptamine receptor 2A (Homo sapiens) (UniProt P28223); assay: 5-hydroxytryptamine receptor 2A (HTR2A) small molecule agonists, cell-based qHTS assay (AID 1963587); further: nearly all actives have a fitted effect of over 30% in size; further: potency means the concentration at half of the fitted maximal effect
How it was run: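 CHO cells stably expressing human HTR2A, plated 18 h, loaded with calcium dye 1 h at 37 C. Agonist mode: compounds added and intracellular calcium fluorescence recorded kinetically for 2 min at 1 sec intervals.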

[10] = target: Muscarinic acetylcholine receptor M1 (Homo sapiens) (UniProt P11229); assay: Cholinergic receptor muscarinic 1 (CHRM1) small molecule antagonists, cell-based qHTS assay (AID 1963588); further: nearly all actives have a fitted effect of over 40% in size; further: potency means the concentration at half of the fitted maximal effect
How it was run: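 Compounds were tested at 15 concentrations in three independent runs. Dye-loaded CHRM1-CHO cells were exposed 5 min at room temperature before stimulation by acetylcholine added at 50nM. Intracellular calcium was read kinetically on FDSS for 3 min.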

[11] = target: Beta-2 adrenergic receptor (Homo sapiens) (UniProt P07550); assay: Adrenergic beta2 receptor (ADRB2) small molecule antagonists, cell-based qHTS assay (AID 1963592); further: series mostly up to about 92 µM; nearly all actives have a fitted effect of over 50% in size
How it was run: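 Assay format: CHO-ADRB2 cells, 18-20hr seeding at 37C/5% CO2, then compound plus 1nM isoproterenol agonist mix for 0.5hr RT. Homogeneous time-resolved fluorescence cAMP detection after 1hr, expressed as 665/615 nm ratio.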

[12] = target: Muscarinic acetylcholine receptor M1 (Homo sapiens) (UniProt P11229); assay: Cholinergic receptor muscarinic 1 (CHRM1) small molecule agonists, cell-based qHTS assay (AID 1963589); further: nearly all actives have a fitted effect of over 35% in size
How it was run: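 Fluorescent calcium dye reports M1 activation in stably transfected CHO cells. Compounds, 15 concentrations, added after 1 h dye loading at 37 C; kinetic reading at 1 sec intervals.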

[13] = cAMP Responsive Elements (CRE) small molecule agonists, cell-based qHTS assay (AID 1963590)
How it was run: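 Compound exposure lasted 3 h at 37 C/5% CO2 in CRE-bla HEK 293T cells grown in assay medium with 10% dialyzed FBS and 25 mM HEPES. Reporter signal came from LiveBLAzer B/G FRET substrate, 2 h, room temperature.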

[14] = cAMP Responsive Elements (CRE) small molecule antagonists, cell-based qHTS assay (AID 1963591; active means well fitted inhibition curve with a large enough effect in the signal ratio in the repeat runs, not every such curve was filed as active; the % refers to the signal ratio; further: potency means the concentration at half of the fitted maximal effect)
How it was run: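 Stimulation used NKH477 at a final 0.25 uM for 3 h in compound-treated CRE-bla HEK293T cells, seeded 18 h beforehand. Reporter activity was measured with LiveBLAzer B/G FRET substrate after 2 h at room temperature.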

[15] = target: Beta-2 adrenergic receptor (Homo sapiens) (UniProt P07550); assay: Adrenergic beta2 receptor (ADRB2) small molecule agonists, cell-based qHTS assay (AID 1963593);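 further: CHO cells stably overexpressing human ADRB2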
How it was run: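 CHO cells stably over-expressing ADRB2 were plated overnight at 37C, then dosed with compounds plus a stimulation mix containing 100uM IBMX and 25uM Ro-20-1724 for 0.5hr at room temperature. cAMP was measured by HTRF competition, 1hr.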

[16] = target: D(2) dopamine receptor (Homo sapiens) (UniProt P14416); assay: Dopamine D2 receptor (DRD2) small molecule agonists, cell-based qHTS assay (AID 1963594); further: nearly all actives have a fitted effect of over 35% in size
How it was run: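 HEK293 cells stably expressing human DRD2, pre-treated with PDE inhibitor Ro20-1724 (0.1 mM final) and compound 10 min at room temperature, then stimulated with NKH477 (200nM […]) for 30 min. cAMP read by HTRF (665/620 nm).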

[17] = target: D(2) dopamine receptor (Homo sapiens) (UniProt P14416); assay: Dopamine D2 receptor (DRD2) small molecule antagonists, cell-based qHTS assay (AID 1963595; active means well fitted inhibition curve with a large enough effect in the signal ratio in the repeat runs, with a control signal flat; the % refers to the signal ratio)
How it was run: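 HEK293 cells stably expressing DRD2, preincubated with 0.1 mM Ro20-1724 and compounds 10 min, were stimulated with 200 nM NKH477 plus 12 nM quinpirole for 30 min at room temperature; cAMP measured by HTRF (665/620 nm).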

[18] = p53 small molecule agonists, cell-based qHTS assay with rat liver microsomes (AID 1963578)
How it was run: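 p53RE-bla cells were exposed to compounds together with rat liver microsomes (0.5 mg/mL final) and NADPH (0.5 mg/mL final) for 16 h at 37 C, then read by LiveBLAzer beta-lactamase fluorescence after 2 h at room temperature.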

[19] = p53 small molecule agonists, cell-based qHTS assay (AID 1963582; active means well fitted activation curve with a large enough effect in the signal ratio in the repeat runs, not every such curve was filed as active; the % refers to the signal ratio)
How it was run: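 After plating, p53RE-bla cells sat 5 h in the incubator; compounds or DMSO vehicle were pinned in; a 16 h incubation at 37 C followed; FRET substrate was added and, 2 h later at RT, fluorescence was measured.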

Sequence of Beta-2 adrenergic receptor (Homo sapiens) (P07550 whole entry, looked up): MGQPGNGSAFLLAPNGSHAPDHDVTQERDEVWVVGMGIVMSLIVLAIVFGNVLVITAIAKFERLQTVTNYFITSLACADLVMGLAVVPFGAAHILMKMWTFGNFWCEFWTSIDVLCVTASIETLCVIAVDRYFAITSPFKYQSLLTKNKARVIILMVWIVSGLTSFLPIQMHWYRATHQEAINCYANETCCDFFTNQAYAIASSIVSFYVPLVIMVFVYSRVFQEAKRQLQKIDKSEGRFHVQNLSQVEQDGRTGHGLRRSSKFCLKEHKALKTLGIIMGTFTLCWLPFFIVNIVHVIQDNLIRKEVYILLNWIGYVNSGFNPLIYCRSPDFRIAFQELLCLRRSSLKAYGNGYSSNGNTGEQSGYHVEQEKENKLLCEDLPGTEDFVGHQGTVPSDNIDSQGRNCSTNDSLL
Sequence of 5-hydroxytryptamine receptor 2A (Homo sapiens) (P28223 whole entry, looked up): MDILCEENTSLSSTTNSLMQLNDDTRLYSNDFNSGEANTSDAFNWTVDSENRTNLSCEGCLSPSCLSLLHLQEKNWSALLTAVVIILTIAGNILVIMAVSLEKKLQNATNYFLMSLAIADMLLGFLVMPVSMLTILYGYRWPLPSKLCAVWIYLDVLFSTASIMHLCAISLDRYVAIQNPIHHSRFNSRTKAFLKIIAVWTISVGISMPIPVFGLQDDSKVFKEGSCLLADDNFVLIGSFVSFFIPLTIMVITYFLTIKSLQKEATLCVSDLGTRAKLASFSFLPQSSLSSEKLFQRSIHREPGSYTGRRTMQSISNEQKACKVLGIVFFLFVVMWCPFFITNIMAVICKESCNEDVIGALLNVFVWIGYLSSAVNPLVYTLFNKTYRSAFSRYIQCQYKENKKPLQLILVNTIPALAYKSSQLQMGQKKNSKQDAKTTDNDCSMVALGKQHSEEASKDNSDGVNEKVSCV
Sequence of Gonadotropin-releasing hormone receptor (Homo sapiens) (P30968 whole entry, looked up): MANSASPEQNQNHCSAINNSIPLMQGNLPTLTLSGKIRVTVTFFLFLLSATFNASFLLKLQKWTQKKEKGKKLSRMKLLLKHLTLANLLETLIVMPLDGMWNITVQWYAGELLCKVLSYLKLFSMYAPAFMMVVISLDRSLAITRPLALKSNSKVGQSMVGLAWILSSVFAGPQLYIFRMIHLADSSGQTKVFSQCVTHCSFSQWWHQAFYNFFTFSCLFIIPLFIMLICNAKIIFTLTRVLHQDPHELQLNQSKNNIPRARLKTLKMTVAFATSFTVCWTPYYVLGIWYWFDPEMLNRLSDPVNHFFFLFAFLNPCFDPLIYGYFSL
Sequence of Muscarinic acetylcholine receptor M1 (Homo sapiens) (P11229 whole entry, looked up): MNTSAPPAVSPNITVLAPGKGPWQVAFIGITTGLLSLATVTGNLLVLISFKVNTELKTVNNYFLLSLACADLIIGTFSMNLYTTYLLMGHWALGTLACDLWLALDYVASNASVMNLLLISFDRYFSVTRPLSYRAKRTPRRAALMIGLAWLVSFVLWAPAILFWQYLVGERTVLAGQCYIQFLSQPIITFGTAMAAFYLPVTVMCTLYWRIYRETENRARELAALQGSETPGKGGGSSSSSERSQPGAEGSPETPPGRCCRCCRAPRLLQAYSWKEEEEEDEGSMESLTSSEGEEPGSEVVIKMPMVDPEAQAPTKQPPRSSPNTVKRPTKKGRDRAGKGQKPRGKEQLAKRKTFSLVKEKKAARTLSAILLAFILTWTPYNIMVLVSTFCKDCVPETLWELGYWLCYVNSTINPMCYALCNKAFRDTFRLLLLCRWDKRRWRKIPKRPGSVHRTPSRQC
Sequence of D(2) dopamine receptor (Homo sapiens) (P14416 whole entry, looked up): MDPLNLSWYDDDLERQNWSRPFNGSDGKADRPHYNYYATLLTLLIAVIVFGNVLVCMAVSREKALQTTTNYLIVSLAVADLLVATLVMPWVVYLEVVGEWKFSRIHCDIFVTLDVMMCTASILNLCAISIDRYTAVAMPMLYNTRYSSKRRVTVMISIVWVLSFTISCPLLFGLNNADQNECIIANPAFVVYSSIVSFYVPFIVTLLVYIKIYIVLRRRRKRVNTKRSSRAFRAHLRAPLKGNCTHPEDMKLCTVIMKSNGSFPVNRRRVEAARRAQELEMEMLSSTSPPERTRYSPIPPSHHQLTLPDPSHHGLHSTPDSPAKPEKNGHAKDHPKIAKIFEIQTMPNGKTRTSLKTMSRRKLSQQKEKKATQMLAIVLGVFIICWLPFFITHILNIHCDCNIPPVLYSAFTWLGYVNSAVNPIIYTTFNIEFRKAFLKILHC

Row | SMILES | Potency [1] | Potency [2] | Potency [3] | Potency [4] | Potency [5] | Potency [6] | Potency [7] | Potency [8] | Potency [9] | Potency [10] | Potency [11] | Potency [12] | Potency [13] | Potency [14] | Potency [15] | Potency [16] | Potency [17] | Potency [18] | Potency [19]
1 | O=C(c1ccc(O)c(O)c1)c1ccc(O)cc1O | inactive | inactive | inactive | inactive | inactive | inactive | inactive | 47.1 µM (active) | inactive | inactive | inactive |  |  |  |  |  |  |  | 
2 | CCCCC(CC)COC(=O)COc1cc(Cl)c(Cl)cc1Cl (configuration not stated) | inactive | inactive | inactive | inactive | inactive | inactive | inactive | inactive | inactive | inactive | inactive | inactive | inactive | inactive | inactive | inactive | inactive |  | 
3 | CCCCCCCCOC(=O)c1cc(O)c(O)c(O)c1 | 61.1 µM (active) | inactive | 34.7 µM (active) | inactive |  | inactive |  | inactive | 49 µM (active) | inactive | inactive |  | inactive | 30.6 µM (active) |  | inactive |  | inactive | 
4 | CC(=O)Oc1ccc2c(c1)CC[C@@H]1[C@@H]2CC[C@]2(C)[C@@H](O)CC[C@@H]12 | inactive | inactive | inactive | inactive | inactive | inactive | inactive | inactive | inactive | inactive | inactive | inactive | inactive | inactive |  | inactive | inactive | inactive | inactive
5 | NNC(=O)CCCCC(=O)NN | inactive | inactive | inactive | inactive | inactive | inactive | inactive | inactive | inactive | inactive | inactive | inactive | inactive | inactive | inactive | inactive | inactive |  | 
6 | COc1ccc(CCO)cc1 | inactive | inactive | inactive | inactive | inactive | inactive | inactive | inactive | inactive | inactive | inactive | inactive | inactive |  | inactive | inactive | inactive |  | 
7 | COC(=O)c1cc(Cl)cc(Cl)c1 | inactive | inactive | inactive | inactive | inactive | inactive | inactive | inactive | inactive | inactive | inactive | inactive | inactive | inactive |  | inactive | inactive |  | 
8 | CCCCCCCOC(=O)CCC | inactive | inactive | inactive | inactive | inactive | inactive | inactive | inactive | inactive | inactive | inactive | inactive | inactive |  | inactive | inactive | inactive |  | 
9 | CSc1ccc(Oc2ccc(S(N)(=O)=O)cc2CN(C)C)cc1C | inactive | inactive | inactive | inactive | inactive | inactive | inactive |  | inactive | inactive |  | inactive | inactive | inactive |  | inactive |  |  | 
10 | CCCCOC(=O)c1ccccc1 | inactive | inactive | inactive | inactive | inactive | inactive | inactive | inactive | inactive | inactive |  |  | inactive | inactive |  | inactive | inactive | inactive | inactive
11 | O=C(Cl)c1ccc(F)c(Cl)c1 | inactive | inactive | inactive | inactive | inactive | inactive | inactive | inactive | inactive |  | inactive | inactive | inactive | inactive |  | inactive | inactive | inactive | inactive
12 | COc1nccnc1NS(=O)(=O)c1ccc(N)cc1 | inactive | inactive | inactive | inactive | inactive | inactive | inactive | inactive | inactive | inactive | inactive | inactive | inactive | inactive | inactive | inactive | inactive |  | 
13 | COC(=O)c1ccccc1OC | inactive | inactive | inactive | inactive | inactive | inactive | inactive | inactive | inactive | inactive | inactive | inactive | inactive | inactive | inactive | inactive | inactive |  | 
14 | CCCOc1sc(C(=O)N2CCC(c3cc(CN)ccc3F)CC2)c(C)c1Br | 17.7 µM (active) | inactive | 35.7 µM (active) | inactive |  |  |  | inactive | 50.4 µM (active) |  |  |  |  |  |  | inactive |  | inactive | 
15 | CCCC/C=C/C=C\C=O | inactive | 61.1 µM (active) | inactive | inactive | inactive | inactive | inactive | inactive | inactive | inactive | inactive |  | inactive |  |  | inactive | inactive | inactive | inactive
16 | O=C(OCCc1ccccc1)c1ccccc1 | inactive | 27.3 µM (active) | inactive | inactive |  |  | inactive | inactive | inactive |  | inactive | inactive |  |  | inactive | inactive | inactive |  | inactive
17 | NC(N)=NS(=O)(=O)c1ccc(N)cc1 | inactive | inactive | inactive | inactive | inactive | inactive | inactive |  | inactive | inactive | inactive | inactive | inactive | inactive |  | inactive |  |  | 
18 | CC=O | 28.6 µM (active) | inactive | inactive | inactive | 47.9 µM (active) |  |  | inactive |  | 3.5 µM (active) | inactive | inactive |  |  |  | inactive | inactive | inactive | 
